# From PubChem BioAssay
# Compounds with a hit are over-represented: about 6.9% of the library has one in this group of screens.
# Vif-A3F inh: Vif-A3F binding inhibition; HeLa A3F-eYFP + Vif (tagged APOBEC3F with the HIV-1 protein that degrades it), YFP fluorescence increase; AID 602313; Potency, µM (top dose mostly 46.1 µM), for the others: at the highest dose activity, negative = active; 390,000 tested, 0.2% active; also: potency is read from the fitted curve at half-maximal effect; % of control where 0% means no effect; nearly all actives have a fitted effect of over 65% in size
#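 Fluorescence increase (Ex 488/Em 500-530) after overnight compound treatment at 37 deg C flags inhibition of Vif-driven A3F-eYFP loss in stable HeLa A3F-eYFP/Vif cells seeded overnight beforehand.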
# SW480 rerep: inducers of DNA re-replication in SW480 colon cancer cells | 340,000 tested, 1.8% active | SW480 DNA re-replication, Hoechst DNA content imaging, 48 h | Potency, µM (titrated, usually from 46.1 µM), for inactives: at the highest dose re-replication activation, hits mostly activators; also: potency is read from the fitted curve at half-maximal effect; % of control where 0% means no effect; nearly all actives have a fitted effect of over 55% in size
#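 Quantitative HTS format with DMSO vehicle controls; 48 hr drug incubation at 37 C, then 40 min Hoechst staining and scanning imager measurement at 405 nm excitation.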
# Giardia kill: kills Giardia lamblia. Giardia lamblia trophozoite viability. activity change, % at 7.66 µM, hits read low. 340,000 tested, 0.15% active; in the data active = activity change below about -80%; inconclusive = between about -30% and that limit;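 also: parasites exposed to compound for two days anaerobically before the ATP read; % is scaled to controls: 0 for no effect and ±100 for the full control effect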
#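 Viability, read as ATP luminescence: trophozoites at 100 cells/well, compound added, 48 hrs anaerobic at 37 deg C, then 15-30 min room-temperature development before reading.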
# MCF10A rerep: inducers of DNA re-replication in MCF 10A breast cells | AID 624296 | MCF 10A DNA re-replication, Hoechst nuclear intensity, 48 h | Potency, µM (top dose mostly 46.1 µM), inactives show at the top dose activity, positive = re-replication, hits mostly activators | 350,000 tested, 2.9% active; also: potency is read from the fitted curve at half-maximal effect; % of control where 0% means no effect; nearly all actives have a fitted effect of over 50% in size
# Vif-A3G inh: Vif-A3G binding inhibition; Potency, µM (doses to about 46.1 µM), for the others: at the highest dose activity, negative = active, most hits filed as inhibitors; Q9HC16; HeLa A3G-eYFP + Vif (tagged APOBEC3G with the HIV-1 protein that degrades it), YFP fluorescence, overnight; AID 602310; 410,000 tested, 0.076% active; also: potency is read from the fitted curve at half-maximal effect; % is scaled to controls: 0 for no effect and ±100 for the full control effect; nearly all actives have a fitted effect of over 60% in size
# Target sequence (Q9HC16 whole entry, looked up): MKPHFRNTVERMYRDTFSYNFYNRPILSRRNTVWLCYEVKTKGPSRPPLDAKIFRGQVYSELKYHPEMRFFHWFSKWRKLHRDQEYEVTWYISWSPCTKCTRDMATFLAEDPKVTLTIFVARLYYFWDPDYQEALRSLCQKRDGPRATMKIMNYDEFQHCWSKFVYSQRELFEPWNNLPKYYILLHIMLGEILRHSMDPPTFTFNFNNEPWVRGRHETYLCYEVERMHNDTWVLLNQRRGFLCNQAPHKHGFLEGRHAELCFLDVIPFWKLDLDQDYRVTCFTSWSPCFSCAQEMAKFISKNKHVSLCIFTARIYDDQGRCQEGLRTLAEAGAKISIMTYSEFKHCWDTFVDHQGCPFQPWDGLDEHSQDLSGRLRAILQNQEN
#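 HeLa cells stably expressing Vif and C-terminally eYFP-tagged A3G, seeded overnight at 37 deg C, then exposed to compound by pintool overnight at 37 deg C. Rise in yellow fluorescence (Ex 488/Em 500-530, Acumen) marks blocked Vif-driven A3G degradation.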
# IL-1B inflam inh: inflammasome signaling inhibition, IL-1 beta readout; activity change, % at 57.5 µM; 360,000 tested, 4.7% active; THP-1 LPS/ATP IL-1B secretion, AlphaLISA, 16 h; stronger effect = lower value; AID 743279; in the data active = activity change below about -50%; inconclusive = mostly about -30% to -49%; also: % is scaled to controls: 0 for no effect and ±100 for the full control effect
#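 Secreted IL-1B measured by AlphaLISA bead assay after 16 h compound exposure of THP-1 cells; compounds (final up to 57.5 uM) added 1 h before LPS (250 ng/mL) and ATP (1.25 mM) stimulation; lower signal means less secretion.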
# * hit, by the source's call; ? = inconclusive; . = no result given; ! = not active in a repeat. Unless noted, calls follow the shape of the dose curve; as a rule, active = well fitted curve in the direction sought with a large enough effect; inconclusive = small, poorly fitted or top-dose-only effect, or another doubt; inactive = no such curve, though single readings can be large; an effect the other way counts as inactive or inconclusive.
SMILES,Vif-A3F inh,SW480 rerep,Giardia kill,MCF10A rerep,Vif-A3G inh,IL-1B inflam inh
O=C1C(=O)c2ccccc2C(O)=C1CCCCl,0%,-8%,?,?,-16%,-67*
O=C(CCN1CCCC1)c1cccs1,14%,103%,23,23µM*,4%,-13
NC(=O)N/N=C/c1c(O)ccc2oc3c(c12)CCCC3,?,?,-6,-3%,5%,-98*
Cc1cccc2sc(NC(=O)CCn3cccc3)nc12,4%,6%,-4,21%,-5%,-52*
Cc1cc2nc(N3CCN(C(=O)c4cccs4)CC3)sc2cc1C,6%,-12%,22,-7%,0%,10
O=C1CCCC2=C1C1(CCCC1)N=C(Nc1nc3ccccc3s1)N2,-8%,-3%,-27,?,1%,17
Cc1cnc2ccccc2c1/C=C/c1ccc(N)cc1,.,.,.,.,-19%,.
NC(=O)COc1ccc(-c2noc(COc3ccc(Cl)cc3)n2)cc1,1%,.,.,.,5%,.
Cc1ccc(C(=O)c2oc3ccccc3c2NC(=O)C(C)Oc2ccccc2Cl)cc1 (stereo not given),1%,.,.,.,3%,.
COc1ccc(/C=C2\Sc3ccc(C(=O)N4CCOCC4)cc3N(C)C2=O)cc1,6%,-8%,?,?,2%,10
O=C1Nc2ccccc2/C1=C/c1ccccc1F,-12%,?,10,?,-9%,-30
CC(C)NC(=O)N1[C@H](c2cccs2)[C@@H](C)C(=O)[C@@H](C)[C@@H]1c1cccs1,1%,.,.,.,2%,.
CCCN(CCC)C(=O)CC(c1ccccc1)c1cc(C)ccc1O (stereo not given),-11%,9%,-26,?,2%,-57*
Cc1cccc(CN2C(=O)N/C(=C/c3ccc(C)s3)C2=O)c1,?,?,-11,7.3µM*,?,0
Cc1ccc(C)c(S(=O)(=O)N2CCCC2CNC(=O)C(=O)NCc2ccccn2)c1 (stereo not given),-1%,18µM*,6,-21%,0%,6
O=C(Nc1cccc(C(F)(F)F)c1)C(Sc1ncnc2ccccc12)c1ccccc1 (stereo not given),-1%,0%,9,1%,-15%,-108*
Cc1cc(C(=O)NC2CCCc3c2cnn3-c2ccc(C)c(C)c2)nc(C)n1 (stereo not given),-13%,-21%,-12,8%,2%,24
Cc1ccc(Cl)c(Nc2ccccc2C(=O)O)c1Cl,6%,-9%,?,27µM*!,0%,11
CC1Oc2ccccc2C=C1/C=N/Nc1ccc(C(=O)O)cc1 (stereo not given),-5%,7.3µM*,-11,23µM*,-16%,?
CC1CCc2sc(C(=O)NC3CCN(Cc4ccccc4)CC3)cc2C1 (stereo not given),10%,?,-11,?,1%,-59*
O=C(c1ccco1)N1CCN(C(=O)c2ccc(-c3ccccc3Cl)o2)CC1,5%,-11%,29,15%,-1%,-55*
COc1ccccc1-c1nnc2sc(COc3ccccc3)nn12,-6%,1%,4,3%,4%,-11
Cc1sc2nc(SCc3ccccc3)n(Cc3ccco3)c(=O)c2c1C,-3%,6%,0,9.2µM*,1%,18
Cc1ccccc1C(=O)Nc1nnc(CC(=O)N/N=C/c2ccco2)s1,6%,2%,1,-2%,0%,-9
CCCN(CC1CC1)C(=S)Nc1ccc(C(C)=O)cc1,-1%,-7%,-20,-1%,2%,-84*
SMILES,Vif-A3F inh,SW480 rerep,Giardia kill,MCF10A rerep,Vif-A3G inh,IL-1B inflam inh
Nc1c(C(=O)NC2CC2)c2nc3ccccc3nc2n1-c1ccc2c(c1)OCO2,-11%,?,15,2.9µM*,-3%,-51*
Cc1ccccc1CNC(=O)Cn1c(=O)c2cccn2c2cccnc21,-3%,.,.,.,-1%,.
CCCCOC(=O)c1ccc(Nc2nc3ccc(C)cc3n3cnnc23)cc1,-9%,.,.,.,-2%,.
Cc1cc(N(CCO)CCO)ccc1N=Nc1cc(F)ccc1F,1%,0%,6,17%,6%,-75*
CCCC(=O)Nc1ccc(NC(=O)c2ccccc2)nc1,11%,2%,-15,?,-1%,-3
CCOc1ccc(CCNC(=O)CCc2c(C)nc3cc(-c4ccccc4OC)nn3c2C)cc1,-14%,.,.,.,2%,.
O=C(CSc1nc(NS(=O)(=O)c2ccccc2)cc(=O)[nH]1)Nc1ccc(Cl)cc1,-8%,-23%,-18,0%,-1%,32
CCn1c(C)c(C(C)=O)c(N2CCN(C(c3ccccc3)c3ccccc3)CC2)nc1=S,-6%,?,14,?,0%,-185*
CCOC(=O)C1=C(C)NC(C)=C(C(=O)OCC)C1/C=C/c1ccccc1,?,?,-11,?,-9%,-55*
COC(=O)c1sccc1S(=O)(=O)N(CC(=O)Nc1ccccc1C)c1ccc(Cl)cc1,-9%,.,.,.,-3%,.
Cc1ccc(C)c(S(=O)(=O)N2CCCC2CNC(=O)C(=O)NCc2ccccc2C)c1 (stereo not given),-19%,3.7µM*,-7,-7%,-1%,-17
CCc1ccccc1NC(=O)CSc1ncccc1C(=O)O,-1%,.,.,.,0%,.
O=C(Cn1cnc2onc(-c3ccc(F)cc3)c2c1=O)Nc1cccc(C(F)(F)F)c1,6%,.,.,.,-7%,.
CSc1cc(-c2ccccc2)[nH]c(=O)c1C#N,-5%,15µM*,6,-1%,0%,-1
CNC(=S)/N=C/NOCc1ccc(Cl)cc1Cl,?,4%,1,10%,-1%,-51*
CCN(CC)S(=O)(=O)c1cccc(C(=O)N/N=C(\C)c2ccc(O)cc2O)c1,?,1.8µM*,-3,3.7µM*,-24%,93
CCN1CCN(c2ccc(NC(=O)COc3ccc(Cl)cc3C)cc2)CC1,1%,15µM*,?,?,4%,-11
Cc1cccc(C(=O)NCc2nnc(SCC(=O)NC(C)c3ccccc3)n2C)c1 (stereo not given),2%,18µM*,-13,-4%,1%,27
CC1CN(S(=O)(=O)c2ccc(NC(=O)c3cc(-c4ccccc4O)n[nH]3)cc2)CC(C)O1 (stereo not given),3%,?,13,13%,-2%,-51*
